PubChem BioAssay AID868 (SRMLSC, 2007)
About 3,500 (1.8%) of roughly 190,000 compounds were called active.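 Rule for the calls: active = inhibition above a set limit, 3 SD over mean compound inhibition (cut at about 8.4% in these data); inactive = the rest.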 Shown is part of a subset that was picked to be rich in actives.

Test: inhibitors of the yeast RAM network, primary screen, dse1pr::URA3 reporter, 5-FOA selection (AID 868);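 note: 0% = DMSO-only wells with no growth and 100% = 10 µM 1-NA-PP1 full growth; inhibition rescues growth on 5-FOA so higher OD means more RAM inhibition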
Conditions: S. cerevisiae dse1pr::URA3 reporter, 5-FOA growth OD615, 2 d; at 50 µM; stronger effect = higher value; analog-sensitive cbk1-as2 kinase mutant strain

| SMILES | inhibition |
| --- | --- |
| COc1ccc(S(=O)(=O)N(C)CC(=O)Nc2ccc3c(c2)OCCO3)cc1OC | 9.23% (active) |
| COc1ccc(/C=C2\CCCC3C2=NN(C(=O)c2scnc2C)C3c2ccc(OC)cc2)cc1 (stereo not drawn) | 8.89% (active) |
| CCc1ccc(NC(=O)C(C)OC(=O)/C=C/c2cccc([N+](=O)[O-])c2)cc1 (stereo not drawn) | 2.92% (inactive) |
| COc1ccc(-c2noc(CN(C)S(=O)(=O)c3ccc(C)cc3)n2)cc1 | 9.12% (active) |
| COC(=O)c1cc2occc2n1Cc1nc(-c2ccccc2C)oc1C | 10.4% (active) |
| Cc1cccc(OCCNC(=O)CSc2ccc(C(F)(F)F)cc2[N+](=O)[O-])c1 | 3.14% (inactive) |
| CC(=O)c1ccc(N2CCN(C(=O)c3ccc4nc[nH]c4c3)CC2)cc1 | 2.3% (inactive) |
| O=C1OC(OC(=O)c2ccccc2Br)C(N2CCOCC2)=C1Cl (stereo not drawn) | 1.63% (inactive) |
| O=C(CSc1nc(-c2ccccc2)cs1)Nc1cccc([N+](=O)[O-])c1 | 11.7% (active) |
| N#Cc1c(C(F)(F)F)cc(-c2ccc(Cl)cc2)nc1SCC(=O)O | 2.99% (inactive) |
| Cc1ccc(C(C)NC(=O)Cn2nc(C)c([N+](=O)[O-])c2C)cc1 (stereo not drawn) | 0.13% (inactive) |
| COc1ccccc1NC(=O)/C=C/C(=O)O | 2.02% (inactive) |
| O=C(CC(=O)N/N=C\c1ccc(F)cc1)NCCc1ccccc1 | 0.75% (inactive) |
| CCC[C@@H]1C[C@@]1(CCC)[C@@H](NC(=O)c1ccccc1)c1ccc(C(=O)OC)cc1 | 9.65% (active) |
| N#C/C(=C1\CCCN1)c1nc(-c2ccccc2)cs1 | 3.76% (inactive) |
| COc1ccccc1Oc1ccc(S(=O)(=O)Nc2cccnc2)cc1 | -0.91% (inactive) |
| C/C(=N\Nc1nc(N2CCOCC2)nc(N2CCOCC2)n1)c1ccc([N+](=O)[O-])cc1 | 1.78% (inactive) |
| CC1CCN(C2=NC(=O)/C(=C/c3cn[nH]c3-c3ccccc3)S2)CC1 | 9.65% (active) |
| COc1ccccc1CNC(=O)CCCn1c(=O)c2ccccc2n(CC(=O)NC2CCCC2)c1=O | 1.5% (inactive) |
| COc1ccc(C2CC(c3cccs3)=NN2c2nc(C)c(C(C)=O)s2)cc1OC (stereo not drawn) | 9.6% (active) |
| N#C/C(=C(/O)COC(=O)COc1ccc(Cl)cc1)c1nc2ccccc2[nH]1 | 3.15% (inactive) |

| SMILES | inhibition |
| --- | --- |
| CCOC(=O)c1cnc(-n2nc(C)cc2C)nc1-n1nc(C)cc1C | 1.58% (inactive) |
| COc1ccc(-c2[nH]ncc2CN(C)Cc2cc(C)[nH]n2)c(F)c1 | 0.37% (inactive) |
| Cc1ccc(-c2csc(N(Cc3ccco3)C(=O)c3cccs3)n2)cc1 | 8.42% (active) |
| O=C(NC(=S)Nc1ccc(NC(=O)c2cccs2)cc1)c1ccc([N+](=O)[O-])cc1 | 2.93% (inactive) |
| NS(=O)(=O)c1cccc(NC(=O)CSc2nc3ccccc3n2-c2ccccc2)c1 | 6.21% (inactive) |
| Cc1ccc(NC(=O)C(=O)NCc2ccco2)c(C)c1 | 4.33% (inactive) |
| COc1ccc(CCNC(=O)CC2SC(=Nc3cc(C)cc(C)c3)NC2=O)cc1OC (stereo not drawn) | 1.51% (inactive) |
| O=C(COc1ccccc1)NCc1ccc2c(c1)OCO2 | 3.27% (inactive) |
| Cc1ccc(N=Cc2c(O)n(-c3nccs3)c(=O)c3ccccc23)c(C)c1 | 8.99% (active) |
| O=C(c1cccc2ccccc12)N1CCN(c2ccccc2F)CC1 | -0.35% (inactive) |
| CCc1c(C)sc(NC(=O)/C=C/c2ccc3c(c2)OCO3)c1C(=O)OC | 2.35% (inactive) |
| COc1ccccc1Cn1c(=S)[nH]c2cc(C(=O)N3CCN(C)CC3)ccc2c1=O | 2.83% (inactive) |
| O=C(N/N=C/c1ccc(OCc2ccccc2)cc1)c1ccc(O)cc1 | 1.57% (inactive) |
| Cc1ccc(C(=O)c2c(NC(=O)c3ccncc3)sc3c2CCCC3)cc1 | 1.55% (inactive) |
| Cc1ccc(CCC(=O)Nc2ncc(Cc3cc(Cl)ccc3Cl)s2)o1 | 14% (active) |
| CCc1ccc2nc3sc(C(=O)Nc4nnc(CC)s4)c(N)c3cc2c1 | 8.98% (active) |
| CC(=O)C1C(c2ccc(Cl)cc2)c2c(n[nH]c2C)CC1(C)O (stereo not drawn) | -0.49% (inactive) |
| Fc1cccc2ncnc(OCc3ccccc3)c12 | 3.63% (inactive) |
| COc1cccc(C(=O)Nc2cc3c(cc2Br)OCCCO3)c1 | 1.75% (inactive) |
| COc1cc(OC)c(C(=O)OC(C)C(=O)Nc2cc(C(F)(F)F)ccc2Cl)cc1OC (stereo not drawn) | 0.5% (inactive) |
| CN1CCN(S(=O)(=O)c2cccc(C(=O)N3CCc4ccccc43)c2)CC1 | 1.24% (inactive) |

| SMILES | inhibition |
| --- | --- |
| NC1=NC2(CCCCC2)N(c2ccc(F)cc2F)C(N)=N1 | 0.5% (inactive) |
| N#CC(=C1SC=CS1)c1nc(-c2ccccc2)cs1 | 3.35% (inactive) |
| NC(=O)COC(=O)c1cc(S(=O)(=O)N2CCN(c3ccccc3)CC2)ccc1Cl | 5.02% (inactive) |
| COC(=O)[C@H](Cc1ccccc1)NC(=O)[C@@H]1C[C@H]1[C@@H](NC(=O)OCc1ccccc1)c1ccccc1 | 1.21% (inactive) |
| Cc1ccc(N2CCN(C3=NC(=O)/C(=C\c4cccs4)S3)CC2)cc1 | 2.02% (inactive) |
| CC(C)=CCCC1(C)C=Cc2c(ccc3c2[nH]c2cc(O)c(C)cc23)O1 (stereo not drawn) | 21.4% (active) |
| Cn1c(N)c(C(=O)COC(=O)c2ccccc2NCc2ccco2)c(=O)n(C)c1=O | 1.05% (inactive) |
| COc1ccc(C2CC(c3cccs3)=NN2C(=O)CSc2nnc(N)s2)cc1OC (stereo not drawn) | 1.88% (inactive) |
| CCc1nnc(NS(=O)(=O)c2ccc(NC(=S)NC(=O)c3cccs3)cc2)s1 | 4.73% (inactive) |
| CC1CCN(c2ccc([N+](=O)[O-])cc2C(N)=O)CC1 | 1.09% (inactive) |
| Cc1ccc(N=Cc2c(O)cc(C)oc2=O)c(C)c1 | 0.38% (inactive) |
| COc1ccc(/C=C2/C(=O)OCc3cc(OC)c(OC)cc32)c(OC)c1 | 7.31% (inactive) |
| C/C(=N\NC(=O)NC1CCCCC1)c1ccc(OC(F)F)cc1OC(F)F | 0.62% (inactive) |
| O=C(COC(=O)CSc1nnc(-c2ccc(Cl)cc2)o1)Nc1cc(Cl)cc(Cl)c1 | 2.39% (inactive) |
| O=C(Nc1ccccc1)N1CCN(C(=O)Nc2ccccc2)CC1 | 2.76% (inactive) |
| CCOC(=O)c1c(NC(=O)CNC2CCCc3ccccc32)sc(C(N)=O)c1C (stereo not drawn) | 3.87% (inactive) |
| CCCC(=O)n1nc(NCc2ccc(OC)cc2)nc1NCc1ccc(OC)cc1 | 6.99% (inactive) |
| S=c1[nH]nc(/C=C/c2ccccc2)o1 | -1.49% (inactive) |
| CCCCN(C(=O)c1ccc(OC(F)(F)F)cc1)c1c(N)n(CCC)c(=O)[nH]c1=O | 1.93% (inactive) |
| CN(C)C(CNC(=O)Cc1ccc([N+](=O)[O-])cc1)c1ccccc1 (stereo not drawn) | -0.62% (inactive) |
| O=C(NC(=S)Nc1ccc(S(=O)(=O)N2CCOCC2)cc1)c1ccccc1[N+](=O)[O-] | 3.57% (inactive) |
